# Only some compounds are listed: those with a hit (about 5.2% of all), similar ones and a draw of the others.
# TrxR1 substrate: rat thioredoxin reductase 1 substrate activity; O89049; purified TrxR1 substrate turnover, NADPH consumption readout; Potency, µM (top dose mostly 114 µM), for inactives: at the highest dose activity change, negative = substrate turnover; 390,000 tested, 0.01% active; note: nearly all actives have a fitted effect of over 50% in size
#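 Rat TrxR1, dispensed at 90 nM, was prereduced with 400 uM NADPH (final) for 5 min at ~22 deg C, then incubated with compound 15 min before 400 uM selenite. A first-read NADPH fluorescence drop versus no-compound background flagged substrates.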
# VDR inhibitor: vitamin D3 receptor (human) inhibition; 400,000 tested, 0.93% active; AID 504847; VDR-SRC2-3 peptide fluorescence polarization, 2 h; Potency, µM, for the others: max response, negative = inhibition, actives largely listed as inhibitors; P11473
#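 VDR–SRC2-3 interaction, FP format. Cmpds 23 nl via pintool, brief spin, 2 h ambient incubation.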
# mIDH1 inhibitor: human IDH1 R132H inhibition | IDH1-R132H enzyme, NADPH consumption, diaphorase/resazurin fluorescence | 390,000 tested, 0.093% active | Potency, µM (top dose mostly 76.6 µM), for inactives: at the highest dose activity change, negative = inhibition, most hits filed as inhibitors | O75874; note: nearly all actives have a fitted effect of over 65% in size
# Target sequence (O75874 whole entry R132H, stated change not applied): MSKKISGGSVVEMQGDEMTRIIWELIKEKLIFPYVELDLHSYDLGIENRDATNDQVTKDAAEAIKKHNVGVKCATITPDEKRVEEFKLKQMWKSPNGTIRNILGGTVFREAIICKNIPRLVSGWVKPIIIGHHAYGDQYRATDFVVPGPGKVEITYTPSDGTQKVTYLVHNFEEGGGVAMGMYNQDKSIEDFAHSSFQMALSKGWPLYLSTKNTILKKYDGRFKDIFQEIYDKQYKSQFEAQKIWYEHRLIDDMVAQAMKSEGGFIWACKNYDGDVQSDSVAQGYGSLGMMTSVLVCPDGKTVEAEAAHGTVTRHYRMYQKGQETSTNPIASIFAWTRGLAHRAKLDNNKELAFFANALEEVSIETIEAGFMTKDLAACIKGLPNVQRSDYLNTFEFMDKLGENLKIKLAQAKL
#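 IDH1-R132H (0.5 ug/mL dispensed) in pH 7.5 Tris buffer was preincubated 30 min with compound, then given a substrate mix of 0.016 mM NADPH and 2 mM alpha-KG for 80 min at room temperature; remaining NADPH was read by diaphorase/resazurin fluorescence.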
# PLK1 PBD block: blocks phosphopeptide binding to human PLK1 polo-box domain; P53350; Plk1 PBD binding of FITC phosphopeptide, fluorescence polarization; Potency, µM, without a hit: max response, negative = inhibition, hits mostly inhibitors; 360,000 tested, 2.8% active; AID 720504; note: series mostly up to about 57 µM; nearly all actives have a fitted effect of over 65% in size
# Sfp inh: inhibitors of Bacillus subtilis Sfp phosphopantetheinyl transferase; Biochemical Sfp PPTase activity, qHTS; Potency, µM, inactives show largest response in the series, negative = inhibition, actives largely listed as inhibitors; 310,000 tested, 3.5% active; AID 1490;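 note: the enzyme is Sfp with the accession as filed and its product quenches rhodamine fluorescence; 0% = enzyme reaction without inhibitor and -100% = no enzyme wells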
#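 Sfp 15 nM + cpd, 15 min RT; start w/ rhodamine-CoA 5 uM, BHQ-2-YbbR 12.5 uM (final); 50 mM Hepes pH 7.6, 10 mM MgCl2, 0.01% NP-40, 0.01% BSA; read 525/598 nm at 0 and 30 min.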
# TrxR1 inh: inhibitors of rat thioredoxin reductase 1; recombinant rTrxR1, NADPH fluorescence consumption, selenite substrate; Potency, µM (doses to about 114 µM), for the others: top-dose activity change, negative = inhibition, hits mostly inhibitors; 390,000 tested, 1% active; AID 588453; note: nearly all actives have a fitted effect of over 65% in size
#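 Rat TrxR1 (90 nM in the dispensed reagent) was pre-reduced with 400 uM NADPH for 5 min at room temperature, then incubated with compound for 15 min. After 400 uM selenite was added, NADPH fluorescence (Ex 340/Em 450 nm) was followed for 8 min.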
# * = called active by the depositor; ? = inconclusive; . = no result given; [ ] = dose if it differs, or a comment. Calls come from the whole dose curve; as a rule, active = well fitted curve in the direction sought with a large enough effect; inconclusive = small, poorly fitted or top-dose-only effect, or another doubt; inactive = no such curve, though single readings can be large; an effect the other way counts as inactive or inconclusive. Unless noted, % is set by controls: 0 for no effect and ±100 for the full control effect; potency is the fitted concentration of half-maximal effect.
SMILES,TrxR1 substrate,VDR inhibitor,mIDH1 inhibitor,PLK1 PBD block,Sfp inh,TrxR1 inh
O=C(O)c1cc([N+](=O)[O-])c(Sc2nc3ccccc3[nH]2)c([N+](=O)[O-])c1,3%,?,-7%,21µM*,50µM*,?
COc1cccc(C(NC(C)=O)c2nc(-c3cccc(C(C)C)c3)cs2)c1 (stereo not drawn),.,.,.,-3%,.,.
COCCNC(=S)NCCCNc1nc2cc3c(cc2cc1C#N)OCO3,292%,-15%,5%,-24%,14µM*,105%
COCCn1c(=O)[nH]c(=O)c2c1nc(-c1ccc(-c3ccc(Cl)cc3[N+](=O)[O-])o1)n2Cc1ccccc1,-10%,-17%,-2%,-13%,?,?
COc1cc(/C=N/N2C(=O)CSC2=S)ccc1O,-14%,-5%,-14%,-18%,-29%,32µM*
Cc1ccc(S(=O)(=O)NCC(=O)N/N=C/c2ccc(Cl)cc2Cl)cc1,-6%,10%,3%,-1%,45µM*,1%
O=C(N/N=C/c1ccc(F)cc1)c1cc(-c2ccccn2)nc2ccccc12,-2%,-7%,4%,-1%,.,-5%
Cc1ccc(-c2nnn(CC(=O)N(CC3CCCO3)C(C(=O)NC3CCCC3)c3ccc(O)cc3)n2)o1 (stereo not drawn),13%[57.1 µM],-9%,8%,-3%,1%,23%[57.1 µM]
C=C1c2cccc(C(F)(F)F)c2O[C@H](C(=O)OCC)C1OC (mixture of isomers),.,-3%,.,.,1%,.
Cc1cccc(OCC(=O)OCC(=O)Nc2sccc2C(N)=O)c1,3%,27%,0%,-4%,.,9%
COc1ccc2[nH]c3c(c2c1)CCN1C(=O)C(CC(=O)NCc2ccc(OC)c(OC)c2)C[C@H](C(=O)N2CCCCC2)[C@@]31CCc1ccccc1 (stereo partly drawn),-7%,?,-29%,21µM*,.,1%
O=c1c2cccnc2n(-c2ccccc2)n1Cc1ccc(Cl)cc1,74%[57.1 µM],-5%,0%,27µM*,6%,104%[57.1 µM]
CSCC[C@H](NC(=O)c1ccc(NC[C@@H](N)CS)cc1-c1ccccc1)C(=O)O,.,7.9µM*,.,.,?,.
Cn1c(=O)[nH]c(=O)c2c1nc(SCCO)n2Cc1ccccc1Cl,7%[57.1 µM],-8%,9%,24µM*,-16%,7%[57.1 µM]
CCOc1ccc(CN(C)C(=O)CNC(=O)c2ccc3ccccc3c2)cc1OC,3%[57.1 µM],-16%,-1%,-11%,13%,27%[57.1 µM]
CCC(=O)Oc1ccc2c(c1)O/C(=C\c1ccco1)C2=O,-7%,-21%,-18%,?,-13%,79µM*
COc1cccc(C2C=C(c3ccc(OC)cc3OC)Nc3nnnn32)c1 (stereo not drawn),3%,-24%,6%,-27%,-12%,45µM*
COc1ccc(-c2nc(CCNC(=O)c3c(F)cccc3Cl)cs2)cc1,4%[57.1 µM],-2%,0%,.,.,13%[57.1 µM]
CCCn1c(C)nc2c(N(CCOC)CCOC)nc(C)nc21,.,.,.,.,21%,.
CCn1c(Cl)c(C=O)s/c1=N\S(=O)(=O)c1ccccc1,-4%,3.2µM*,-12%,12µM*,?,1.4µM*
O=C(O)c1ccccc1-c1c2cc(Br)c(=O)c(Br)c-2oc2c(Br)c(O)c(Br)cc12,.,35µM*,.,.,79µM*,.
CCOc1ccc(C(=O)NNC(=O)CN2C(=O)NC3(CCCC3)C2=O)cc1,4%,-25%,0%,2%,.,14%
O=C1NC(=Nc2ccc3ccccc3c2)S/C1=C/c1ccco1,-2%,1%,1%,-29%,71µM*,-9%
CCc1nc2ccc(C(=O)N3CCN(c4ccccc4)CC3)cn2c1N(C)CCCc1ccccc1,.,.,.,-1%,.,.
Cc1ccc(C(=O)COC(=O)c2cnccn2)cc1,-12%,7%,2%,-2%,-4%,-16%
SMILES,TrxR1 substrate,VDR inhibitor,mIDH1 inhibitor,PLK1 PBD block,Sfp inh,TrxR1 inh
CC(=O)C1=C(O)C(=O)N(CCC(=O)O)C1c1ccccc1[N+](=O)[O-] (stereo not drawn),-5%[57.1 µM],6%,-6%,-9%,11µM*,1%[57.1 µM]
CC(=O)[C@]1(O)CCC2C3CCC4=CC(=O)CC[C@@]4(C)C3CC[C@]21C (stereo partly drawn),.,1%,.,.,-1%,.
CCN(CC)c1ccc(/C=C2/SC(=O)N(C(C)C)C2=O)o1,0%,32µM*,2%,55%,3.2µM*,3.2µM*
Cc1ccc(-c2onc(C)c2C)cc1S(=O)(=O)NC1CCC(C)CC1 (stereo not drawn),-3%[57.1 µM],11%,9%,.,.,3%[57.1 µM]
Cn1c(-c2ccc(N)cc2)nc2ccccc21,112%,2%,3%,-8%,7%,-1%
COC(=O)c1ccccc1NC(=S)NC(=O)c1ccc2c(c1)OCO2,2%,?,1%,?,-14%,8.9µM*

# Compound activity: PubChem, National Center for Advancing Translational Sciences (NCATS)
